Results as given in PubChem BioAssay (Tox21).
Results filed as inconclusive are left out. More than one record can exist for a structure, and the calls need not agree. The source made the active and inactive calls. Unless noted, the call rests on the fitted dose curve; in most records, active means well fitted curve in the direction sought with a large enough effect in the repeat runs; inconclusive means weak or mixed curves; inactive means no such curve, though single readings can be large; an effect the other way counts as inactive or inconclusive.

Tests used:
[1] = target: Progesterone receptor (Homo sapiens) (UniProt P06401); assay: qHTS assay to identify small molecule antagonists of the progesterone receptor (PR) signaling pathway (AID 1346795; active means well fitted inhibition curve with a large enough effect in the signal ratio in the repeat runs, not every such curve was filed as active; the % refers to the signal ratio)
Progesterone receptor (Homo sapiens), sequence (P06401 whole entry, looked up): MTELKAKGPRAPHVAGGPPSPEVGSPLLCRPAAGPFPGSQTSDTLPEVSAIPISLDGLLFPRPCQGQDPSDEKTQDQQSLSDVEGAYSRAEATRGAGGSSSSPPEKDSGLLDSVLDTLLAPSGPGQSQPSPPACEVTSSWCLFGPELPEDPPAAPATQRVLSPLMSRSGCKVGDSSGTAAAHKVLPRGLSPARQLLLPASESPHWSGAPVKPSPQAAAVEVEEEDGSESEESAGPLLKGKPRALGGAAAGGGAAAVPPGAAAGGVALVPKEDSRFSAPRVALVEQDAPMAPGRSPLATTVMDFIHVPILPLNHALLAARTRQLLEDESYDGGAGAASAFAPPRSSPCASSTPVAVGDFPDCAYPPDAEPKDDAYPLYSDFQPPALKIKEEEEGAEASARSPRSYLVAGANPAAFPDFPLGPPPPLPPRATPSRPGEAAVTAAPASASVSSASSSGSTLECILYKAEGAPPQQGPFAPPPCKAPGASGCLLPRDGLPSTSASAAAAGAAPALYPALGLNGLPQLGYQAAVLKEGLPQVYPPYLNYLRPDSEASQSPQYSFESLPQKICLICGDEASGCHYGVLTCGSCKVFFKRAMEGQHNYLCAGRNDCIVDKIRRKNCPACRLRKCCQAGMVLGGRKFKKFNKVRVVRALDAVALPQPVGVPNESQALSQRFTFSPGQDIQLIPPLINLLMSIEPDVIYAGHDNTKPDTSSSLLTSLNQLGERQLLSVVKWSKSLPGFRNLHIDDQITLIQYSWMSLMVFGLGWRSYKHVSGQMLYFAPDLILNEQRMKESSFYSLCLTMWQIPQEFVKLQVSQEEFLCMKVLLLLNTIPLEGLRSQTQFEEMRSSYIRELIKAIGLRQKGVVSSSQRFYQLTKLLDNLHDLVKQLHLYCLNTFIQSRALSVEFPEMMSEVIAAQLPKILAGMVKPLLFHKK
Procedure, shortened: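 PR-UAS-bla HEK293T cells carrying a UAS-driven beta-lactamase reporter were plated in medium with 2% charcoal-stripped FBS and rested 6 hr at 37C. Compounds were added with 1 nM R5020 (final) for 16 hr, then FRET substrate loaded 2 hr at room temperature.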

[2] = qHTS assay to identify small molecule antagonists of the progesterone receptor (PR) signaling pathway - cell viability counter screen (AID 1346798); further: series mostly up to about 92 µM; nearly all actives have a fitted effect of over 50% in size
Procedure, shortened: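 PR-UAS-bla HEK293T cells in medium with 2% charcoal-stripped FBS were treated with compounds plus R5020 for 16 hr at 37C. Cell viability was then read by CellTiter-Glo luminescence after 30 min at room temperature in the same wells.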

[3] = qHTS assay to identify small molecule agonists of the progesterone receptor (PR) signaling pathway - cell viability counter screen (AID 1346799; calls by dose curve; further: nearly all actives have a fitted effect of over 45% in size; further: potency means the concentration at half of the fitted maximal effect)
Procedure, shortened: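 PR-UAS-bla HEK293T cells, 3,000 per well in medium with 2% charcoal-stripped FBS, were preincubated 6 hr at 37C, then exposed to compounds for 16 hr; viability was read as CellTiter-Glo luminescence after 30 min at room temperature.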

[4] = qHTS assay to identify small molecule antagonists of the TGF-beta/Smad signaling pathway - cell viability counter screen (AID 1346824); further: nearly all actives have a fitted effect of over 50% in size
Procedure, shortened: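 SBE-bla HEK 293T cells, incubated overnight, then compound plus 0.25 ng/mL TGF-beta1 (stock added) for 5 hr at 37 C. Viability was read in the same wells by CellTiter-Glo luminescence after 30 min at room temperature.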

[5] = qHTS assay to identify small molecule agonists of the TGF-beta/Smad signaling pathway - cell viability counter screen (AID 1346829); further: top concentration of the series differs between compounds; nearly all actives have a fitted effect of over 45% in size
Procedure, shortened: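 After overnight seating at 37 C and 5% CO2, reporter cells got compounds for 5 hr and FRET substrate for 2 hr; cell viability then came from CellTiter-Glo luminescence.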

[6] = qHTS assay to identify small molecule agonists of the TGF-beta/Smad signaling pathway (AID 1346859; active means well fitted activation curve with a large enough effect in the signal ratio in the repeat runs, not every such curve was filed as active; the % refers to the signal ratio; further: series mostly up to about 77 µM)
Procedure, shortened: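 HEK 293T cells stably carrying a beta-lactamase reporter driven by the Smad binding element were seeded overnight, exposed to DMSO-dissolved compounds for 5 hr at 37 C, 5% CO2, then loaded with FRET substrate for 2 hr at room temperature.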

[7] = target: Thyrotropin-releasing hormone receptor (Homo sapiens) (UniProt P34981); assay: qHTS assay to identify small molecule antagonists of the thyrotropin-releasing hormone receptor (TRHR) signaling pathway (AID 1346877; active means well fitted inhibition curve with a large enough effect in the repeat runs, not every such curve was filed as active; further: potency means the concentration at half of the fitted maximal effect)
Thyrotropin-releasing hormone receptor (Homo sapiens), sequence (P34981 whole entry, looked up): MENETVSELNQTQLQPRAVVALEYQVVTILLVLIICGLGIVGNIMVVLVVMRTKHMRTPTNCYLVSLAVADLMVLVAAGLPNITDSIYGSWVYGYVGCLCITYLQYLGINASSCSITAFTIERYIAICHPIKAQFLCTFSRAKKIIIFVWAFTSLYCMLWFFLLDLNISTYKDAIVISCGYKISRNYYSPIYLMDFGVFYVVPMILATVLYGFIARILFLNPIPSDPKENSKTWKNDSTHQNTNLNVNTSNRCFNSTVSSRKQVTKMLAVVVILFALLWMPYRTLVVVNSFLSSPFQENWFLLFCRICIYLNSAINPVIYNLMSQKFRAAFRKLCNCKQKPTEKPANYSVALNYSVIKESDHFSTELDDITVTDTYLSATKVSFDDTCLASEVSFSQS
Procedure, shortened: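 In this cell-based calcium flux format, HEK293 cells expressing TRHR received test compound for 5 min before the agonist TRH (1 nM final). Dye loading lasted 2 h at 37 °C.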

[8] = target: Thyrotropin-releasing hormone receptor (Homo sapiens) (UniProt P34981); assay: qHTS assay to identify small molecule agonists of the thyrotropin-releasing hormone receptor (TRHR) signaling pathway (AID 1346891; calls by dose curve; further: series mostly up to about 58 µM)
Procedure, shortened: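 TRHR-expressing HEK293 cells were plated 18 h at 37 °C/5% CO2, loaded with calcium dye 2 h at 37 °C, then given compound in DMSO; fluorescence was read kinetically for 3 min at 1 s intervals.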

[9] = Human pregnane X receptor (PXR) small molecule agonists, qHTS cell viability counter screen (AID 1346977); further: nearly all actives have a fitted effect of over 50% in size; further: potency means the concentration at half of the fitted maximal effect
Procedure, shortened: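 PXR-Luc HepG2 cells in medium with 5% charcoal-stripped FBS were pre-incubated 5hr, then exposed to compounds for 24hr at 37C. Viability was read in the same wells by CellTiter-Fluor fluorescence, reagent added after 23hr with a 1hr incubation.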

[10] = Caspase-3/7 induction in HepG2 cells by small molecules, qHTS assay (AID 1346978); further: nearly all actives have a fitted effect of over 15% in size
Procedure, shortened: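 Wild-type HepG2 cells, 2,000/well, settled 5 hr at 37 C and 5% CO2, then compound-treated for 17 hr; caspase-3/7 activity read by luminescent Caspase-Glo 3/7 after 30 min at room temperature.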

Measured: Potency

CC(=O)CC(=O)Nc1ccc(S(=O)(=O)O)cc1
inactive: [1] | [2] | [3] | [4] | [5] | [6] | [7] | [8] | [9] | [10]

O=C1c2ccccc2C(=O)N1SC1CCCCC1
30.1 µM (active) and inactive: [7]
inactive: [1] | [2] | [3] | [4] | [5] | [6] | [8] | [9] | [10]

O=C1C(c2[nH]c3ccc(S(=O)(=O)O)cc3c2O)=Nc2ccc(S(=O)(=O)O)cc21
inactive: [1] | [2] | [3] | [4] | [5] | [6] | [7] | [8] | [9] | [10]

CCC(=O)C(=O)CC
inactive: [1] | [2] | [3] | [4] | [5] | [6] | [7] | [8] | [9]

CCCCOC(=O)CC
inactive: [1] | [2] | [3] | [4] | [5] | [6] | [7] | [8] | [9] | [10]

ClCCl
inactive: [1] | [2] | [3] | [4] | [5] | [6] | [7] | [8] | [9]

CN(C)Cc1ccccc1O
inactive: [1] | [2] | [3] | [4] | [5] | [6] | [8] | [9] | [10]

CCCCCC/C=C\CCCCCCCC(=O)O
inactive: [1] | [2] | [3] | [4] | [5] | [6] | [7] | [8] | [9] | [10]

COc1cc(/C=C/c2ccccc2)oc(=O)c1
inactive: [1] | [2] | [3] | [4] | [5] | [6] | [7] | [8] | [9] | [10]

CCC(=O)OC(=O)CC
active: [3] 54 µM
inactive: [1] | [2] | [4] | [5] | [6] | [8] | [9] | [10]

OC1CCCc2ccccc21 (stereo unspecified)
inactive: [1] | [2] | [3] | [4] | [5] | [6] | [7] | [8] | [9] | [10]

O=C(/C=C/c1ccccc1)OC/C=C/c1ccccc1
inactive: [1] | [2] | [3] | [4] | [5] | [6] | [7] | [8] | [9] | [10]

Nc1nc(N)nc(-c2cc(Cl)ccc2Cl)n1
inactive: [1] | [2] | [3] | [4] | [5] | [6] | [8] | [9] | [10]

CN(C)C(=O)COC(=O)Cc1ccc(OC(=O)c2ccc(N=C(N)N)cc2)cc1
inactive: [1] | [2] | [3] | [4] | [5] | [6] | [7] | [8] | [9]

O=[N+]([O-])c1cccc(C(F)(F)F)c1
inactive: [1] | [2] | [3] | [4] | [5] | [6] | [7] | [8] | [9] | [10]

Cc1ccc(C(C)C)cc2c(C)ccc1-2
inactive: [1] | [2] | [3] | [4] | [5] | [6] | [7] | [8] | [9] | [10]

CCCC[P+](C)(CCCC)CCCC
inactive: [1] | [2] | [3] | [4] | [5] | [6] | [8] | [9] | [10]

Cc1c(C)c2c(c(C)c1OC(=O)c1cccnc1)CC[C@@](C)(CCC[C@H](C)CCC[C@H](C)CCCC(C)C)O2
inactive: [1] | [2] | [3] | [4] | [5] | [6] | [9]

COC(=O)c1ccccc1OC
inactive: [1] | [2] | [3] | [4] | [5] | [7] | [8] | [9] | [10]

O=C1OC2(c3ccc(O)cc3Oc3cc(O)ccc32)c2ccc(N=C=S)cc21
inactive: [1] | [2] | [3] | [4] | [5] | [9] | [10]

CC[N+](CC)(CC)CCOC(=O)C(C1CCCC1)C1CCCC1
inactive: [1] | [2] | [3] | [4] | [5] | [7] | [8] | [9] | [10]

Cc1ccc(-c2ccccc2)cc1
inactive: [1] | [2] | [3] | [5] | [6] | [7] | [8] | [9]

O=C(Nc1ccc2c(O)c(N=Nc3ccc(N=Nc4ccc(S(=O)(=O)O)cc4)cc3)c(S(=O)(=O)O)cc2c1)c1ccccc1
inactive: [1] | [2] | [3] | [4] | [5] | [6] | [8] | [10]
active: [9] 8.63 µM

OC[C@@H](O)[C@@H](O)CO
inactive: [1] | [2] | [3] | [4] | [5] | [7] | [8] | [9] | [10]
